According to PubChem BioAssay (NCATS):
Several values for one entry are separate records, joined by “and”; a condition that tells them apart may be missing. Equal entries are not always repeated. Inconclusive results are not listed. Activity calls are given as the source filed them. The call rests on the fitted dose curve.

Experiment: Primary qHTS to identify inhibitors of SARS-CoV-2 cell entry (AID 1645846); further: nearly all actives have a fitted effect of over 45% in size
Details: SARS-CoV-2 pseudovirus cell entry assay, luminescence; activity change, negative = inhibition: at 57.1 µM (top of the series) unless noted; series mostly up to 57.1 µM
Method in brief: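 HEK293-ACE2 (Expi293F, stable hACE2), 1500 cells/well, o/n 37C; cpd 23 nL pin, 1 h; MLV-PP w/ SARS-CoV-2-S (Wuhan-Hu-1, Δ19 C-term); 48 h 37C; Bright-Glo luminescence; normalized vs S-PP and bald PP.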
Potency means the concentration at half of the fitted maximal effect.

| Compound | activity change, negative = inhibition | Potency |
| --- | --- | --- |
| O=C(/C=C/c1ccccc1)OCc1ccccc1 | -14.8% | – |
| COc1ccc2[nH]cc(CCNC(C)=O)c2c1 | -6.18% | inactive |
| CC(C(=O)O)c1ccc(C(=O)c2ccccc2)s1 (stereo unspecified) | – | inactive |
| COc1cc(NS(C)(=O)=O)ccc1Nc1c2ccccc2nc2ccccc12 | – | 1 µM (active) and 708 nM (active) |
| C/C(=N\O)[C@@H](C)NCC(C)(C)CN[C@H](C)/C(C)=N/O | – | inactive |
| C[C@]12CC[C@@H]3c4ccc(OC(=O)N(CCCl)CCCl)cc4CC[C@H]3[C@@H]1CC[C@@H]2OP(=O)(O)O | – | inactive |
| C#CCC(Cc1cnc2nc(N)nc(N)c2n1)c1ccc(C(=O)N[C@@H](CCC(=O)O)C(=O)O)cc1 (stereo partly specified) | -93.7% | – |
| CC(=O)NC[C@H]1CN(c2ccc(N3CCOCC3)c(F)c2)C(=O)O1 | -4.07% | – |
| CC(=O)S[C@@H]1CC2=CC(=O)CC[C@]2(C)[C@H]2CC[C@@]3(C)[C@@H](CC[C@@]34CCC(=O)O4)[C@H]12 | -11% | – |
| CC(C)(C)CC(C)(C)c1ccc(OCCOCC[N+](C)(C)Cc2ccccc2)cc1 | – | 20 µM (active) |
| C[n+]1c2cc(N)ccc2cc2ccc(N)cc21 (tested in a mixture with another compound) | – | 7.94 µM (active) |
| NC1CCN(c2nc3c(cc2F)c(=O)c(C(=O)O)cn3-c2ccc(F)cc2F)C1 (stereo unspecified) | – | inactive |
| CO[C@@]1(NC(=O)C2SC(=C(C(N)=O)C(=O)O)S2)C(=O)N2C(C(=O)O)=C(CSc3nnnn3C)CS[C@@H]21 (stereo partly specified) | 4.49% | – |
| Nc1nc2ccc(OC(F)(F)F)cc2s1 | – | inactive |
| Cc1cc2cc3c(C)cc(=O)oc3c(C)c2o1 | – | inactive |
